Data reported in PubChem BioAssay AID488899 (Broad Institute, 2010).
In all, about 330,000 compounds went through this assay and about 2,800 (0.85%) were called active.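 The calls were made as follows: active = mean inhibition across replicates of 60% or more, whatever share of single replicates reaches that level; inconclusive = some that reach 60%, reason not given; inactive = mean inhibition across replicates below 60%.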 The full list was thinned out, with actives kept by preference.

Assay: inhibitors of MITF-dependent TRPM1 promoter reporter, primary screen, cell-based, SK-MEL-5, single point, luciferase (AID 488899)
Conditions: SK-MEL-5 TRPM1 promoter luciferase, 24 h; at 12.5 µM; hits give high values
In the case of `CCOC(=O)/C(=N\Nc1ccccc1[N+](=O)[O-])c1csc(Nc2ccccc2)n1`, the inhibition is reported as -14.3% (inactive).
With `NC(=O)C1CCN(C(=O)c2cc(S(=O)(=O)N3CCN(c4ccccc4)CC3)ccc2Cl)CC1` the inhibition was 4.66% (inactive).
With `COc1ccc(C(=O)NCC(=O)N/N=C/c2ccc([N+](=O)[O-])o2)cc1OC` the inhibition was 10.3% (inactive).
With `COc1cc(/C=C2\Oc3ccc(C#Cc4ccc(O)cc4)cc3C2=O)cc(OC)c1` the inhibition was 73.1% (active).
In the case of `C[C@H](CO)N1C[C@H](C)[C@H](CN(C)CC2CC2)Oc2ccc(NC(=O)CCN3CCOCC3)cc2C1=O`, the inhibition is reported as -4.39% (inactive).
For `COc1ccc2c(c1)c(=Cc1ccc(N(C)C)cc1)c1cc(-c3ccccc3)[n+](C)n12`, the inhibition was 95.7% (active).
In the case of `N/C(=N\OC(=O)Nc1ccccc1)c1ccno1`, the inhibition is reported as -14% (inactive).
In the case of `CNN/C(N=Cc1ccc([N+](=O)[O-])s1)=N\S(=O)(=O)c1cc(C)c(Cl)cc1SCc1ccccc1`, the inhibition is reported as 24.1% (inactive).
For `O=C(c1ccc2c(c1)N(Cc1ccc(F)cc1)C(=O)c1ccccc1S2(=O)=O)N1CCN(c2ccccn2)CC1`, the inhibition was 7.75% (inactive).
For `Oc1c(CN2CCCC2)cc(COCc2ccccc2)c2cccnc12`, the inhibition was 73.5% (active).
For `O=C(O)CCCn1c(=O)c2cccn2c2ccc(F)cc21`, the inhibition was 7.45% (inactive).
With `CC1CCCCC1NC(=O)COC(=O)Cc1ccc(Cl)cc1` (stereo not given) the inhibition was 6.02% (inactive).
For `CN(C)c1ccc(CSc2ccccc2)cc1`, the inhibition was -111% (inactive).
For `CC(C)(C)c1nnc2sc(SCC(O)=C(C#N)c3nc4ccccc4[nH]3)nn2c1=O`, the inhibition was -7.27% (inactive).
For `CCN(CC)CCn1c2ccc(Cl)cc2c2nc(C)sc21`, the inhibition was 6.02% (inactive).
In the case of `CC(C)OC(=O)c1ccc(NCc2cc(O)ccc2O)cc1Cl`, the inhibition is reported as 5.02% (inactive).
In the case of `COc1ccc(/C=C2\SC(=S)N(CCCC(=O)NC3CCCC3)C2=O)cc1OC`, the inhibition is reported as 37.5% (inactive).
For `Cc1ccc(-c2nnc(-c3ccc(NC(=O)c4cccs4)cc3)o2)cc1`, the inhibition was 73.5% (active).
For `CN(C)S(=O)(=O)Oc1ccccc1C(=O)Nc1ccccc1Cl`, the inhibition was -7.26% (inactive).
In the case of `CCCCCn1c(=O)c(C(=O)OCC)c(Cl)c2ccccc21`, the inhibition is reported as 6.88% (inactive).
With `O=C(O[C@@H]1[C@H](Cc2ccccc2)NS(=O)(=O)[C@H]2C[C@@H]3C=C[C@]12O3)c1ccccc1Br` the inhibition was -5.01% (inactive).
For `CCC1=C(OC(=O)N(CC)CC)N2C(=O)OC(=NCCc3c[nH]c4ccccc34)[C@]2(C)[C@H]2C1=CC[C@H]1C(=O)N(CC)C(=O)[C@H]12`, the inhibition was 1.76% (inactive).
With `Cc1ccccc1N1CCN(C(=O)c2cccnc2)CC1` the inhibition was 2.88% (inactive).
For `CCOC(=O)N1CCN(c2c(NCCCN3CCCC(C)C3)c(=O)c2=O)CC1` (stereo not given), the inhibition was -5.22% (inactive).
For `Cc1cccc(-n2ncc(Cl)c(Cl)c2=O)c1`, the inhibition was 72.1% (active).
With `O=C(Nc1ccccc1)C1CCN(C(=O)c2ccc(Br)cc2)CC1` the inhibition was -9.91% (inactive).
In the case of `CC(C)(CCl)C(=O)Nc1ccc(Sc2ccc(F)cc2)cc1`, the inhibition is reported as -9.91% (inactive).
In the case of `Cc1cc(C)nc(S/C=C/C(=O)c2ccccc2)n1`, the inhibition is reported as 80.6% (active).
For `COc1ccc(-c2cc(C(=O)NC(Cc3c[nH]c4ccccc34)C(=O)O)c(C)o2)cc1OC` (stereo not given), the inhibition was 9.33% (inactive).
With `O=C(Nc1ccc(Br)cn1)C1CCN(S(=O)(=O)c2cccs2)CC1` the inhibition was 20.1% (inactive).
For `C=CCNc1cnn(-c2ccc(C)cc2)c(=O)c1Cl`, the inhibition was -110% (inactive).
With `Cn1c(=S)sc2ccc3ccccc3c21` the inhibition was 0.517% (inactive).
In the case of `Cc1ccc2nc(Nc3ccccc3O)nc(-c3ccccc3)c2c1`, the inhibition is reported as -6.93% (inactive).
In the case of `Cc1cc(C)c2nc3nc(C)cc(C)c3c(N)c2c1`, the inhibition is reported as 69% (active).
In the case of `CCCc1ccc(OCc2ccc(C(=O)N/N=C/c3cccc([N+](=O)[O-])c3)o2)c(OC)c1`, the inhibition is reported as 69.2% (active).
For `Cc1cc(C(=O)CCl)c(C)n1CC1COc2ccccc2O1` (stereo not given), the inhibition was 51.2% (inactive).
With `CCOC(=O)c1c(C)nc(-c2ccccc2)nc1NC(=O)C(C)C` the inhibition was -26.2% (inactive).
In the case of `O=C(CCNC(=O)c1ccc([N+](=O)[O-])cc1)NC1CCCCC1`, the inhibition is reported as 8.98% (inactive).
With `O=S1(=O)CCC(NC(=S)SCc2ccccc2Br)C1` (stereo not given) the inhibition was 75.3% (active).
In the case of `CCCOc1ccc(C(=O)CCC(=O)OC(C)C(=O)Nc2ccc(NC(C)=O)cc2)cc1` (stereo not given), the inhibition is reported as -26% (inactive).
For `CC(Oc1ccc(-c2ccccc2)c(F)c1)c1ccn(S(=O)(=O)c2cccc3ccccc23)n1` (stereo not given), the inhibition was -2.2% (inactive).
With `Cc1cccc(-n2ncc(C#N)c2-n2cccc2)c1` the inhibition was 3.18% (inactive).
For `O=C(CNCc1ccc(Cl)cc1)Nc1cccc(C(=O)O)c1`, the inhibition was 2.1% (inactive).
With `CCOC(=O)CCCNC(=O)CN1C(=O)NC(CCc2ccccc2)C1=O` (stereo not given) the inhibition was 4.69% (inactive).
For `c1ccc2cc3c(NCCN4CCOCC4)ccnc3cc2c1`, the inhibition was 80.4% (active).
For `CCOC(=O)N1CCN(C(=O)c2ccc3c(=O)n(CCc4ccc(OC)c(OC)c4)c(=O)[nH]c3c2)CC1`, the inhibition was 2.29% (inactive).
In the case of `COc1ccc(CNC(=O)CN2C(=O)c3ccccc3S2(=O)=O)cc1`, the inhibition is reported as 13.6% (inactive).
With `Clc1ccc2nc(-c3ccccc3)nc(C(Cl)Cl)c2c1` the inhibition was 90.9% (active).
With `CSc1ccccc1NC(=O)c1cnc2sc(C)cn2c1=O` the inhibition was -128% (inactive).
For `O=C(Nc1cc2c3c(c1)C1CCCC1CN3CC1CCCC21)c1ccc([N+](=O)[O-])cc1` (stereo not given), the inhibition was 1.02% (inactive).
For `NC(=O)C1(N2CCCCC2)CCN(C(=O)c2ccc(C#Cc3ccccc3)o2)CC1`, the inhibition was 10.7% (inactive).
For `COc1cc2ccccc2cc1C(=O)N(CCN(C)C)c1nc2c(F)cccc2s1`, the inhibition was 2.41% (inactive).
For `NC(=O)C1CCN(C(=O)c2ccc(-c3ccccc3)cc2)CC1`, the inhibition was -7.15% (inactive).
In the case of `O=c1oc(/C=C/c2ccccc2)nc2ccccc12`, the inhibition is reported as -14.4% (inactive).
For `COc1cc(C#Cc2ccc3cc(CCCO)oc(=O)c3c2)cc(OC)c1`, the inhibition was -11.2% (inactive).
For `CC(C)c1cc(N=O)cc(C(C)C)c1O`, the inhibition was -4.28% (inactive).
In the case of `CCN(CC)S(=O)(=O)c1ccc(NC(=O)c2cnc(C)cn2)cc1`, the inhibition is reported as 10.2% (inactive).
For `O=C(CN1CCN(S(=O)(=O)c2ccc(Br)cc2)CC1)Nc1ccccc1C(=O)c1ccccc1`, the inhibition was -0.0235% (inactive).
In the case of `CCOc1cc(N2CCOCC2)c(OCC)cc1NC(=O)c1ccc(C)s1`, the inhibition is reported as 4.27% (inactive).
In the case of `CCOC(=O)N1CCN(S(=O)(=O)c2cc3c(cc2C)NC(=O)CO3)CC1`, the inhibition is reported as 2.83% (inactive).
With `Nc1ccccc1SC(C[N+](=O)[O-])c1ccccc1` (stereo not given) the inhibition was 75.5% (active).
In the case of `Cc1ccc(S(=O)(=O)N(Cc2cccc([N+](=O)[O-])c2)C(=O)N2CCN(C)CC2)cc1`, the inhibition is reported as 4.92% (inactive).
In the case of `CCC(=O)Nc1nnc(S(=O)(=O)N2CCCc3ccccc32)s1`, the inhibition is reported as 5.17% (inactive).
For `COc1ccc(CCN2CC(C(=O)OCC(=O)NCc3ccccc3Cl)CC2=O)cc1OC` (stereo not given), the inhibition was -2.95% (inactive).
In the case of `CC(C)=CCc1ccc(O)c(=O)cc1C(C)C`, the inhibition is reported as 71.6% (active).
For `COCCN1C(=O)C(=O)/C(=C(/O)c2ccc(S(=O)(=O)N3CCOCC3)cc2)C1c1ccc(O)c(OC)c1` (stereo not given), the inhibition was -1.49% (inactive).
With `CCc1ccc(NC(=O)CN2CCC(C(=O)c3ccc(OC)cc3)CC2)cc1` the inhibition was 16.5% (inactive).
For `CCC(C)Cn1c(O)cc2nn(-c3nc4ccccc4s3)c(=O)c-2c1C` (stereo not given), the inhibition was 89% (active).
With `C/C(=N\NC(=O)c1ccoc1C)c1ccccc1O` the inhibition was -21.6% (inactive).
With `O=C(COC(=O)c1ccc([N+](=O)[O-])cc1Cl)NC(=O)c1ccccc1` the inhibition was -3.45% (inactive).
With `COc1ccc(CN2CCNC(=O)C2CC(=O)NCc2cn[nH]c2-c2ccccc2)c(F)c1` (stereo not given) the inhibition was -6.25% (inactive).
With `COc1ccc(-n2nc3c(N4CCC(C(=O)NCc5ccccc5)CC4)nnc(C)c3c2C)cc1` the inhibition was 40.6% (inactive).
With `Cc1ccc(N2C(=O)CC(Nc3cccc4ccccc34)C2=O)cc1` (stereo not given) the inhibition was 8.42% (inactive).
In the case of `COc1ccc(S(=O)(=O)N2CCOCC2)cc1NC(=O)c1ccc(OCC(C)C)c(OC)c1`, the inhibition is reported as -3.59% (inactive).
For `Cc1cc(C(=O)N/N=C/c2ccccn2)c2ccccc2n1`, the inhibition was -2.21% (inactive).
With `COc1ccc(-n2c(C)nn(CC3CC3)c2=O)cc1` the inhibition was -0.556% (inactive).
In the case of `CC(=O)c1ccc(N2CCN(C(=O)CCNC(=O)Cn3ccc4ccccc4c3=O)CC2)cc1`, the inhibition is reported as 0.055% (inactive).
With `CC1=NNC(=O)C1CCC(=O)N/N=C(\C)c1ccc(Cl)cc1` (stereo not given) the inhibition was 2.4% (inactive).
For `COc1cc2c(cc1OC)C(C(C)C)=NC(C)(C)C2`, the inhibition was 2.2% (inactive).
For `COc1cccc2sc(N(CCCN(C)C)C(=O)CCS(=O)(=O)c3ccccc3)nc12`, the inhibition was 31.1% (inactive).
With `Cc1cc(C)nc(SCC(=O)N(C)C)n1` the inhibition was 2.39% (inactive).
In the case of `CC(Oc1ccc(Br)cc1)C(=O)NC1CCCCCC1` (stereo not given), the inhibition is reported as -16.6% (inactive).
In the case of `CCOC(=O)/C(=C\c1ccc([N+](=O)[O-])cc1)C(=O)c1cc(C(C)=O)c(Nc2ccccc2)s1`, the inhibition is reported as 100% (active).
For `O=C(Cn1ccc2cc(S(=O)(=O)N3CCCC3)ccc21)NCc1ccccc1`, the inhibition was -7.14% (inactive).
In the case of `Cc1ccc(S(=O)(=O)NCc2ccc(C(=O)NC3CCC(C)CC3)cc2)cc1` (stereo not given), the inhibition is reported as -5.23% (inactive).
In the case of `CC1CN(C(=O)CCC(=O)NCCCN2CCC(Cc3ccccc3)CC2)c2cc(Cl)ccc2O1` (stereo not given), the inhibition is reported as 81.8% (active).
In the case of `Cc1cccc(CS(=O)(=O)c2ncc(Cl)c(C(=O)Nc3ccc(F)cc3)n2)c1`, the inhibition is reported as 41% (inactive).
With `O=C(Cn1cnc2ccccc2c1=O)NCC1COc2ccccc2O1` (stereo not given) the inhibition was -4.59% (inactive).
With `Cc1nc(-c2nnc(SCC(=O)Nc3cc(C(F)(F)F)cc(C(F)(F)F)c3)n2C)cs1` the inhibition was 6.42% (inactive).
For `Cc1cc(NC(=O)C(C)SCC(=O)Nc2cccc(S(=O)(=O)N3CCCCCC3)c2)no1` (stereo not given), the inhibition was 18.1% (inactive).
